The values that follow come from PubChem BioAssay (EPA / NIEHS).

Inconclusive results are not listed. Activity calls are given as the source filed them. How the source made its calls: active means hit-call score of the fitted dose curve at least 0.9, where 1 is the maximum; inconclusive means response in the unintended direction; inactive means score below 0.9.

This assay in a line: ATG_XTT_Cytotoxicity: Cytotoxicity Assessment in the Attagene TRANS-FACTORIAL HepG2 Assay (AID 2283584).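 On AC50: cells exposed to compound for 24 h before reading.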 The procedure: ATG_XTT_Cytotoxicity is a cell-based, single-readout assay that uses HepG2, a human liver cell line, with measurements taken at 24 hours after chemical dosing in a 24-well plate.ATG_XTT_Cytotoxicity is one of one assay component(s) measured or calculated from the ATG_XTT_Cytotoxicity assay. It is designed to make measurements of cell number, a form of viability reporter, as detected with […] signals by XTT cytotoxicity assay technology.Data from the assay component ATG_XTT_Cytotoxicity was analyzed into 1 assay endpoint. This assay endpoint, ATG_XTT_Cytotoxicity, was analyzed in the positive analysis fitting direction relative to DMSO as the negative control and baseline of activity. Using a type of viability reporter, loss-of-signal activity can be used to understand changes in the viability. Furthermore, this assay endpoint can be referred to as a primary readout, because the performed assay has only produced 1 assay endpoint. To generalize the intended target to other relatable targets, this assay endpoint is annotated to the cell cycle intended target family, where the subfamily is cytotoxicity.
Human liver HepG2 cells are transiently transfected with multiple reporter transcription units (MRTUs) in 6-well plates using FuGene 6 reagent (Roche; 3 ml FuGene/1 mg DNA). The MRTU constructs are regulated by a cis-regulating element (promoter). […] A major difference between the CIS and TRANS system is that in CIS activities of endogenous TFs are measured, whereas the TRANS assay evaluates changes in activities of exogenous, chimeric NR-Gal4 proteins. […] At the end of 24 hour incubation, total RNA was isolated using TriZol reagent (Invitrogen). The isolated RNA is then reverse-transcribed using oligo(dT) primer and Mo-MLV reverse transcriptase (Invitrogen) with DNAse I (Ambion) treatment for 30 min. The one-tenth of the produced cDNA was amplified by PCR using Taq DNA polymerase (Invitrogen) and two reporter sequence-specific primers. The PCR products were fluorescently labeled by primer extension with 6-arboxyfluorescein (6-FAM) 5'-labeled reporter sequence-specific primer (2 min at 95 C, 20 s at 68 C and 10 min at 72 C) and these products were digested with 5U of HpaI (New England Biolabs) for 2h at 37 C. The fragments were purified using Qiaquick PCR columns (Qiagen), analyzed on an ABI 3130xL genetic analyzer (Applied Biosystems) with peak positions identified by using a set of X-rhodamine (ROX)-labeled MapMarker1000 molecular weight standards (BioVentures). The raw capillary electrophoresis data was processed using Attagraph software (Attagene).
Regarding `CSc1c(Cl)c(Cl)c(Cl)c(Cl)c1Cl`, the compound was classed as inactive. The same measure, in the same setting: with `CCCCCC(=O)CC` the entry was “inactive”; with `CCc1cc(Cc2cc(CC)cc(C(C)(C)C)c2O)c(O)c(C(C)(C)C)c1`, “inactive”. For `CCOC(=O)COC(=O)c1cc(Oc2ccc(C(F)(F)F)cc2Cl)ccc1[N+](=O)[O-]`, the result was inactive. Same read-out and setting: with `C=CCCC(=O)/C=C/C1C(C)=CCCC1(C)C` (stereo not given) the entry was “inactive”. Still for that read-out and setting: under `O=C1CCCC=CCCCCCCCCCC1` stands “inactive”; under `C[C@@H]1CCN(C(=O)[C@H](CCCN=C(N)N)NS(=O)(=O)c2cccc3c2NC[C@H](C)C3)[C@@H](C(=O)O)C1`, “inactive”.

For the compound `CCC(=O)OCCOc1ccccc1`, the outcome was inactive. With `CCCCCCCCCCCC(=O)OCC(O)CO` (stereo not given), the compound was called inactive. The same measure, in the same setting: under `COc1ccc(COC(C)=O)cc1` stands “inactive”; under `C=C(C)C(=O)OCCOCCOCCOC(=O)C(=C)C`, “inactive”. On to `CC(=O)O[C@@H]1C[C@@H]2CC[C@@]1(C)C2(C)C`, for which the compound was classed as inactive. `CCCCCCCCCCCCN1CCCCCC1=O`: the AC50 (commonly the concentration at which the activity in the assay is half-maximal) is 29.9 µM (active). On to `CC1=NN(c2ccc(S(=O)(=O)O)cc2)C(=O)C1`, for which the result was inactive.

With `N#Cc1ccc(CC(=O)c2cccc(C(F)(F)F)c2)cc1`, the compound was called inactive. In the case of `CCCC(C)C(O)CC` (stereo not given), the result was inactive. Regarding `O=C(Nc1ccc([N+](=O)[O-])cc1)Nc1ccc([N+](=O)[O-])cc1` (tested in a mixture with another compound), the outcome was inactive.

Turning to `Cc1c(OCC(F)(F)F)ccnc1CS(=O)c1nc2ccccc2[nH]1` (stereo not given), the outcome was inactive. For the compound `CCCCCC(C)=O`, the result was inactive. As for `C[Si](C)(C)O[Si](C)(C)C`, the compound was called inactive.

With `CC(C)(N=C=O)c1cccc(C(C)(C)N=C=O)c1`, the compound was classed as inactive. Consider `CCOC(=O)C(C#N)=C(c1ccccc1)c1ccccc1`, for which the result was inactive. As to `CCCCCCC(C)(C)S`, the compound was classed as inactive. Take `COc1ccc(OC)c(N=Nc2c(O)ccc3ccccc23)c1`: the result was inactive. In the case of `Cc1ncc([N+](=O)[O-])n1CCO`, the compound was classed as inactive. With `O=C1OC[C@H](Cc2cccc(O)c2)[C@H]1Cc1cccc(O)c1`, the outcome was inactive. Still for that read-out and setting: with `BrCc1cccc(Oc2ccccc2)c1` the entry was “inactive”; with `CCCCCCCCCCCCS(=O)(=O)Cl`, “inactive”; with `CCCCCCCCSCCO`, “inactive”.

In the case of `CCOCCOCCOCC`, the call was inactive. As for `OCc1cccc(Oc2ccccc2)c1`, the compound was called inactive.

For the compound `C/C=C(\C)C(=O)OCCc1ccccc1`, the compound was called inactive.

With `CC(C)=CCCC(C)CC(=O)O` (stereo not given), the call was inactive.

On to `Cc1c(Cl)cccc1[N+](=O)[O-]`, for which the call was inactive. Consider `O=C(O)CNc1ccccc1`, for which the result was inactive.

For `CN(C)CCOC(C)(c1ccccc1)c1ccccn1` (stereo not given), the compound was classed as inactive.

Take `CCO/C=C1\N=C(c2ccccc2)OC1=O`: the compound was classed as inactive.

Take `CC1C2CC(CC2C2CCCC(O)C2)C1(C)C` (stereo not given): the outcome was inactive. Regarding `CCCC1O[C@@H]2C[C@H]3[C@@H]4CCC5=CC(=O)C=C[C@]5(C)[C@H]4[C@@H](O)C[C@]3(C)[C@]2(C(=O)CO)O1` (stereo not given in full), the compound was called inactive. As for `Cc1ccc(C)o1`, the compound was called inactive.
